{
  "source": "PubChem BioAssay AID912",
  "about": "(National Center for Advancing Translational Sciences (NCATS), 2007)",
  "note": "Where “and” joins values, the source holds several entries; their conditions need not be identical. Equal entries are not always repeated. Out of some 70,000 compounds screened, about 470 (0.67%) were called active. About 18% were inconclusive and are not listed. What follows is part of a selection rich in actives, with near analogues and random picks from the rest. A number with no mark means an inactive call. Calls come from the whole dose curve. % is set by controls: 0 for no effect and ±100 for the full control effect; potency is the fitted concentration of half-maximal effect.",
  "data": [
    {"test": "qHTS Assay for Anthrax Lethal Toxin Internalization; note: nearly all actives have a fitted effect of over 50% in size", "settings": "Cells, FRET ratio (460/530); series mostly up to 40 µM; activity change, negative = inhibition: at the top concentration", "values": [
      {"smiles": "O=S(=O)(O)c1ccc(O)c2ncccc12.O=S(=O)(O)c1ccc(O)c2ncccc12.[Zn]", "activity change, negative = inhibition": "-0.63% [at 8 µM]"},
      {"smiles": "CN(C)CCCn1c2ccccc2c2cnccc21", "activity change, negative = inhibition": "-25.7% [at 8 µM]"},
      {"smiles": "c1cncc(-c2nc(N3CCNCC3)c3ccccc3n2)c1", "activity change, negative = inhibition": "0.183%"},
      {"smiles": "CN1CCN(CCCNC(=O)c2cc3c(=O)oc4ccccc4c3s2)CC1", "activity change, negative = inhibition": "-6.55%"},
      {"smiles": "Cc1nn(Cc2ccc(Cl)c(Cl)c2)c(C)c1NC(=O)c1cc(C2CC2)on1", "activity change, negative = inhibition": "-30.6%"},
      {"smiles": "Cc1ccnc(N)c1", "activity change, negative = inhibition": "-11.7%"},
      {"smiles": "CCCC[C@@H]1C[C@H]1C(NC(=O)c1ccco1)c1ccc(C(=O)OC)cc1", "note": "(stereo partly drawn)", "activity change, negative = inhibition": "-5.36%"},
      {"smiles": "CC(=O)Oc1ccc(C(=O)Nc2nccs2)cc1", "activity change, negative = inhibition": "0.315%"},
      {"smiles": "CC(N)=NCc1cccc(CN)c1", "activity change, negative = inhibition": "2.64%"},
      {"smiles": "CSc1ccc(-c2c(C#N)c(N)nc3c2c(C)nn3-c2ccccc2)cc1", "Potency": "1.26 µM (active)"},
      {"smiles": "Brc1cc(Br)c(Oc2cc(Br)c(Br)cc2Br)cc1Br", "Potency": "1 µM (active)"},
      {"smiles": "Cc1cccc(Br)c1", "activity change, negative = inhibition": "-11.9%"},
      {"smiles": "O=C(O)C1CCCN(S(=O)(=O)c2cccc3cccnc23)C1", "note": "(stereo not drawn)", "activity change, negative = inhibition": "0.387%"},
      {"smiles": "CO[C@@H]1COC(=O)[C@H](Cc2ccccc2)NC(=O)C/C=C\\[C@@H](C)[C@H](OC)COC(=O)[C@@H](C)NC(=O)C/C=C\\[C@H]1C", "activity change, negative = inhibition": "5.09% [at 1.6 µM] and -1.18% [at 8 µM]"},
      {"smiles": "CC(=O)c1c(O)c(C)c(O)c(Cc2c(O)c3c(c(C(=O)/C=C\\c4ccccc4)c2O)OC(C)(C)C=C3)c1O", "Potency": "15.8 µM (active)"},
      {"smiles": "CC(=O)Oc1ccccc1C(=O)Nc1ncc([N+](=O)[O-])s1", "Potency": "1.26 µM (active)"},
      {"smiles": "COCCn1c(=O)c(-c2cc(F)cc(F)c2)nc2cncnc21", "activity change, negative = inhibition": "3.07%"},
      {"smiles": "C#CCC(C(=O)OC)(C(=O)OC)C(C[N+](=O)[O-])c1ccccc1", "note": "(stereo not drawn)", "activity change, negative = inhibition": "2.17% [at 8 µM]"},
      {"smiles": "COc1ccc(/C=C/NC(=O)Cc2ccc(OC)c(OC)c2)cc1", "activity change, negative = inhibition": "-11.3% [at 8 µM]"},
      {"smiles": "CC(C(=O)O)N1C(=O)c2cccc3cccc1c23", "note": "(stereo not drawn)", "activity change, negative = inhibition": "-8.16%"},
      {"smiles": "COc1ccc(N2C(=O)c3cccc4cccc(c34)C2=O)nn1", "Potency": "7.94 µM (active)"},
      {"smiles": "CCC[C@@H]1C[C@@]1(CCC)C(NC(=O)c1ccc(-c2ccccc2)cc1)c1cccc(Cl)c1", "note": "(stereo partly drawn)", "activity change, negative = inhibition": "-10.9%"},
      {"smiles": "O=C(CC(Cc1ccccc1)C(=O)O)NCCc1ccc2c(c1)OCO2", "note": "(stereo not drawn)", "activity change, negative = inhibition": "-0.491%"},
      {"smiles": "COCCn1c(=O)c(C)nc2cnc(N(C)C)nc21", "activity change, negative = inhibition": "-9.51%"},
      {"smiles": "COCCNC(=O)COc1ccc(C)c(C)c1", "activity change, negative = inhibition": "-6.37%"},
      {"smiles": "CCC[C@@H]1C[C@@]1(CCC)[C@@H](NC(=O)c1ccccc1)c1ccc(C(=O)OC)cc1", "activity change, negative = inhibition": "-19.3%"},
      {"smiles": "O=C(O)c1ccc(C(=O)O)c2c(C(=O)O)ccc(C(=O)O)c12", "activity change, negative = inhibition": "-1.24% [at 8 µM]"},
      {"smiles": "COC(=O)C(C(=O)OC)[C@@H]1CCCC(=O)C1", "activity change, negative = inhibition": "8.84% [at 8 µM]"},
      {"smiles": "COc1cccc([C@H]2Oc3ccc(OC)cc3/C(=N\\OCC[C@@H]3C=C[C@H](OC(C)=O)[C@H](COC(C)=O)O3)[C@@H]2O)c1", "activity change, negative = inhibition": "-2.18% [at 8 µM]"},
      {"smiles": "CC(=O)CC(C)C", "activity change, negative = inhibition": "3.44%"},
      {"smiles": "c1ccc2c(c1)[I+]c1ccccc1-2", "Potency": "15.8 µM (active)"},
      {"smiles": "CO[C@H]1COC(=O)[C@@H](C)NC(=O)C/C=C\\[C@@H](C)[C@H](OC)COC(=O)C/C=C\\[C@@H]1C", "activity change, negative = inhibition": "5.17% [at 8 µM]"},
      {"smiles": "O=Cc1c(Cl)cccc1Cl", "activity change, negative = inhibition": "inactive"},
      {"smiles": "CCOC(=O)C1CCc2nc3ccccc3c(=O)n21", "note": "(stereo not drawn)", "activity change, negative = inhibition": "5.34%"},
      {"smiles": "CCOC(=O)c1nc(N)sc1C(=O)OCC", "activity change, negative = inhibition": "0.0428%"},
      {"smiles": "CCCCC[C@H](O)CCCC(=O)O", "activity change, negative = inhibition": "6.3%"},
      {"smiles": "O=C(O)COc1c(Cl)cc(Cl)c2cccnc12", "activity change, negative = inhibition": "10.5% [at 8 µM]"},
      {"smiles": "Cc1cc(C(=O)O)ccc1[N+](=O)[O-]", "activity change, negative = inhibition": "-3.62%"},
      {"smiles": "CC1(C)Cc2ccccc2-c2nc(CN3CCOCC3)[nH]c(=O)c21", "activity change, negative = inhibition": "-0.761%"},
      {"smiles": "FC(F)(F)c1ccccc1-c1cc(NCc2ccccc2)ncn1", "activity change, negative = inhibition": "18.2%"},
      {"smiles": "Cc1ccc(Br)cc1", "activity change, negative = inhibition": "-9.02%"},
      {"smiles": "COc1ccc(NC(=O)C2CCCN(S(=O)(=O)c3cccc4cccnc34)C2)cc1OC", "note": "(stereo not drawn)", "activity change, negative = inhibition": "-8.54%"},
      {"smiles": "COc1ccc2c(=O)cc(-c3ccccc3)oc2c1O", "activity change, negative = inhibition": "0.763%"},
      {"smiles": "Oc1ccc(O)c2c(O)cccc12", "activity change, negative = inhibition": "-2.4%"},
      {"smiles": "O=C(NCCc1ccc(Cl)cc1)C1CC(=O)N(C2CCCCC2)C1", "note": "(stereo not drawn)", "activity change, negative = inhibition": "0.384%"},
      {"smiles": "CC(C)CN1CCc2nc(-c3ccccc3)c3c(c2C1)COC(C)C3", "note": "(stereo not drawn)", "activity change, negative = inhibition": "-16% [at 8 µM]"},
      {"smiles": "Cc1ccc(S(=O)(=O)NC(=O)NN2C[C@H]3CCC[C@@H]3C2)cc1", "activity change, negative = inhibition": "-1.11% [at 3.58 µM]"},
      {"smiles": "CO/N=C\\[C@@H](C)[C@H](OCc1ccccc1)C(C)C", "activity change, negative = inhibition": "1.89% [at 1.6 µM]"}
    ]}
  ]
}
